Data reported in PubChem BioAssay AID540259 (Broad Institute, 2011).
Results with a measured potency or affinity are listed apart. The source made the active and inactive calls.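 Rule for the calls: active = cell killing, meaning signal decrease, with fitted half-maximal dose at or below ten times the top valid tested dose; inconclusive = poor fit, or flat curve with 30 to 70% signal loss; inactive = the rest.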

assay: HeLa cell cytotoxicity, dose response, cytotoxicity control for MITF activator project, CellTiter-Glo luminescence, cherry-pick samples (AID 540259); conditions: HeLa viability, CellTiter-Glo ATP luminescence, 24 h; series mostly up to 35 µM

SMILES | outcome
COc1ccc(Oc2nnc(C)c3ccccc23)cc1 | inactive
COc1ccc(Nc2nc(N)c3ccccc3n2)c(OC)c1 | inactive
O=C(Oc1ccc2ccccc2c1Cl)N1CCCCCC1 | inactive
O=C(NCCSc1ccccn1)c1ccc(Cl)cc1Cl | inactive
CCc1nnc(NS(=O)(=O)c2ccc(NC(=O)c3cccc(Cl)c3)cc2)s1 | inactive
Clc1ccc(-c2cnnc(-c3ccccn3)n2)cc1 | inactive
COC(=O)Cc1csc(Nc2ccccc2Cl)n1 | inactive
O=C(N/N=C/c1ccsc1)c1ccc2c(c1)OCO2 | inactive
Cc1cccc(-c2nc(C#N)c(NC3CCCCC3)o2)c1 | inactive
Cn1c(NC(=O)CCC2CCCCC2)cc(=O)n(C)c1=O | inactive
O=C(Nc1cccnc1)c1cc(-c2ccc(Cl)cc2)on1 | inactive
COC(=O)Cc1ccc(NC(=O)c2ccc(C)c(C)c2)cc1 | inactive
CCCCc1ccc(Nc2ncnc3nc[nH]c23)cc1 | inactive
O=C(N/N=C/c1ccc(Cl)cc1Cl)c1cccc(F)c1 | inactive
COc1ccc2cc(-c3csc(-c4cccnc4)n3)ccc2c1 | inactive
COc1ccc(-c2cn3nc(C)c(C)nc3n2)cc1OC | inactive
COC(=O)Cc1ccc(OCc2ccc(Cl)nc2)cc1 | inactive
Cc1nc2c3cnn(-c4ccc(C)c(C)c4)c3ncn2n1 | inactive
O=c1[nH]c(Cc2cccs2)nc2scc(-c3ccc(Cl)cc3)c12 | inactive

SMILES | outcome
Cn1c(SCc2c(F)cccc2Cl)nnc1-c1cnccn1 | inactive
CCc1ccc2[nH]c3nc(C)cc(C)c3c(=O)c2c1 | inactive
ClCCn1cnc2c(SCc3ccccc3)ncnc21 | inactive
COc1ccc(NC(=O)CCCn2c(=O)oc3ccccc32)cc1Cl | inactive
CC1CCC(NC(=O)c2cc3c(s2)CCCC3)CC1 (configuration not stated) | inactive
CCN1CCN(c2cc3c(nn2)Oc2ccccc2N3C)CC1 | inactive
CCCC(=O)N/C(N)=N/c1nc2ccccc2o1 | inactive
CC(C)(C)c1ccc(-c2noc(-c3ccno3)n2)cc1 | inactive
O=C(Nc1ccc2ccccc2c1)c1cc(F)c(F)cc1Cl | inactive
C/C(=N\OC(=O)Nc1ccccc1)c1ccc(C)cc1 | inactive
O=C(Nc1ccc(Br)cc1F)c1ccc2nsnc2c1 | inactive
CN(C)c1ccc(/C=C/c2cccc[n+]2[O-])cc1 | inactive
Cc1noc(N)c1C(=O)Nc1ccc(C(C)(C)C)cc1 | inactive
O=C(O)c1ccc(N/N=C/c2cccc(C(F)(F)F)c2)cc1 | inactive
CC(C)(C)c1csc(NC2=NS(=O)(=O)c3ccccc32)n1 | inactive
O=C(Cc1ccc(O)cc1)NC1CCCCCC1 | inactive
c1ccc2c(c1)CC/C2=N/Nc1nc2ccccc2[nH]1 | inactive
C/C(=C\c1ccc(N)cc1)c1nc2ccccc2[nH]1 | inactive
